What all share (experiment): NCI-60 one-dose screen, 48 h (100 = growth as untreated, 0 = no growth, -100 = all killed)
One experiment has as its system T-47D breast. The following applies: 10 µM unless noted.
A further experiment relates to BT-549 breast. The following applies: 10 µM unless noted.
The next experiment concerns MDA-MB-435 melanoma. The settings on record: 10 µM unless noted.
For a further experiment, the system named is SW-620 colon. The settings on record: 10 µM unless noted.
In the next experiment the test system is MCF7 breast.
The subject of another experiment is HCT-116 colon. The settings on record: 10 µM unless noted.
Another experiment concerns HCC-2998 colon. The following applies: 10 µM unless noted.
Another experiment deals with KM12 colon. The following applies: 10 µM unless noted.

The structures appear in SMILES notation. “And” between values parts separate entries of the source, which are not always exact repeats. Equal entries are not always repeated. About 83,000 compounds went through this panel and 20% of them were active in at least one assay; those are over-represented in the sample as a whole.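 Activity criterion: percent growth below 10, measured after cells in 96-well plates were exposed to a single compound concentration for 48 hours.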 The source made the active and inactive calls.

`Oc1ccc(/C=N/NC(=S)Nc2ccccc2)nc1`: the growth in the experiment with T-47D breast is 12.6% (inactive); with BT-549 breast, 44.8% (inactive); in the experiment with MDA-MB-435 melanoma it was 31.5% (inactive); with SW-620 colon it was 39.4% (inactive); in the experiment on MCF7 breast (10 µM), 16.4% (inactive); in the experiment with HCT-116 colon it was 21% (inactive). Also, the growth was 5.05% (active) with HCC-2998 colon and 11.3% (inactive) in the experiment on KM12 colon.
Consider `O=C(O)C1C2CC3C(OC(=O)C31)C2Br` (stereo not given), for which the growth is 98.7% (inactive) and 96% (inactive) in the experiment on T-47D breast; 99.4% (inactive) and 93.2% (inactive) in the experiment with BT-549 breast; 109% (inactive) and 95.4% (inactive) in the experiment on MDA-MB-435 melanoma; 94.7% (inactive) and 94.8% (inactive) with SW-620 colon; 88.7% (inactive) and 93.8% (inactive) with MCF7 breast (10 µM); 94.1% (inactive) and 101% (inactive) with HCT-116 colon. The growth is 88.8% (inactive) and 96.8% (inactive) in the experiment on HCC-2998 colon; 108% (inactive) and 106% (inactive) in the experiment with KM12 colon.
As for `CCOc1ccc(-c2nc3ccc(-c4nc5ccc(N6CCN(C)CC6)cc5[nH]4)cc3[nH]2)cc1`, the growth was -69.4% (active) in the experiment on T-47D breast; -96.6% (active) with BT-549 breast; -96% (active) in the experiment on MDA-MB-435 melanoma; -85.5% (active) in the experiment on SW-620 colon; -90.3% (active) with MCF7 breast (10 µM); -77.6% (active) in the experiment on HCT-116 colon. In addition, the results for the growth in the experiment on HCC-2998 colon and in the experiment on KM12 colon were -95.3% (active) and -100% (active), respectively.
`COc1cc(/C=C(/C)C[N+](=O)[O-])ccc1O`: the growth in the experiment on T-47D breast was 56.7% (inactive); with BT-549 breast, 113% (inactive); in the experiment on MDA-MB-435 melanoma it was 105% (inactive); with SW-620 colon, 48.9% (inactive); in the experiment on MCF7 breast (10 µM) it was 16.5% (inactive); with HCT-116 colon, 82.7% (inactive). Further, the growth with HCC-2998 colon was 102% (inactive); in the experiment on KM12 colon, 96.5% (inactive).
For the compound `CCCCCCCCCCCCCCCCOP(=O)([O-])OCC[N+](C)(C)C`, the growth is 73% (inactive) in the experiment on T-47D breast; 45% (inactive) in the experiment on BT-549 breast; 68.3% (inactive) in the experiment on MDA-MB-435 melanoma; 50.9% (inactive) in the experiment with SW-620 colon; 68.5% (inactive) in the experiment with MCF7 breast (10 µM); 24.6% (inactive) in the experiment with HCT-116 colon. Besides, the growth with HCC-2998 colon is 17.7% (inactive); in the experiment on KM12 colon, -90.4% (active).
As for `O=C(/C=C/C=C/c1ccccc1)c1ccco1`, the growth in the experiment with T-47D breast was 67.5% (inactive); in the experiment with BT-549 breast, 113% (inactive); in the experiment with MDA-MB-435 melanoma it was 92.8% (inactive); with SW-620 colon, 62.4% (inactive); in the experiment with MCF7 breast (10 µM) it was 26.1% (inactive); with HCT-116 colon it was 36.3% (inactive). Moreover, the growth in the experiment on HCC-2998 colon is 114% (inactive); in the experiment on KM12 colon, 86.8% (inactive).
On to `Oc1c(Cl)cc(Cl)c2cccnc12`, for which the growth in the experiment on T-47D breast was 52.4% (inactive) and 43.4% (inactive); in the experiment on BT-549 breast it was 53.1% (inactive) and 40.3% (inactive); in the experiment on MDA-MB-435 melanoma, 63.1% (inactive) and 54.3% (inactive); with SW-620 colon, 54.9% (inactive) and 57.5% (inactive); in the experiment with MCF7 breast (10 µM) it was 50.8% (inactive) and 29.1% (inactive); with HCT-116 colon, 40.6% (inactive) and 25.6% (inactive). The growth with HCC-2998 colon is 74.6% (inactive) and 69.2% (inactive); in the experiment on KM12 colon, 54.2% (inactive) and 52.3% (inactive).
Regarding `CC1=CC(O)C2CC1C2(C)C` (stereo not given), the growth is 96% (inactive) and 106% (inactive) in the experiment with T-47D breast; 98.9% (inactive) in the experiment with BT-549 breast; 103% (inactive) and 97.3% (inactive) in the experiment with MDA-MB-435 melanoma; 105% (inactive) and 108% (inactive) in the experiment on SW-620 colon; 101% (inactive) and 98.9% (inactive) in the experiment on MCF7 breast (10 µM); 103% (inactive) in the experiment with HCT-116 colon. The growth is 95.4% (inactive) and 112% (inactive) in the experiment on HCC-2998 colon; 101% (inactive) and 114% (inactive) in the experiment with KM12 colon.
In the case of `N[C@H](C(=O)O)[C@@H]1CC(Cl)=NO1`, the growth in the experiment with T-47D breast was 37.4% [20 µM] (inactive); in the experiment on BT-549 breast, 27.3% [20 µM] (inactive); with MDA-MB-435 melanoma, 29.6% [20 µM] (inactive); with SW-620 colon, 10.2% [20 µM] (inactive); in the experiment on MCF7 breast (20 µM), 12.3% (inactive); with HCT-116 colon, 14.1% [20 µM] (inactive). Moreover, the growth with HCC-2998 colon is 34.7% [20 µM] (inactive); in the experiment on KM12 colon, 18.2% [20 µM] (inactive).
For the compound `O=C1C2=C(Nc3cc([N+](=O)[O-])ccc3N2)OC1c1c2ccccc2cc2ccccc12` (stereo not given), the growth is 47.4% (inactive) in the experiment with T-47D breast; 23.3% (inactive) in the experiment on BT-549 breast; 73% (inactive) in the experiment with MDA-MB-435 melanoma; 21.8% (inactive) in the experiment with SW-620 colon; 22.3% (inactive) in the experiment on MCF7 breast (10 µM); 15.5% (inactive) with HCT-116 colon. Besides, the growth is 72.6% (inactive) in the experiment on HCC-2998 colon and 16.7% (inactive) with KM12 colon.
For `CCN1/C(=C\c2cc[n+](CC)c3ccccc23)C=Cc2ccccc21`, the growth with T-47D breast was 2.9% (active); in the experiment on BT-549 breast, 10.8% (inactive); in the experiment on MDA-MB-435 melanoma it was -30.7% (active); in the experiment with SW-620 colon, 8.76% (active); in the experiment with MCF7 breast (10 µM) it was 8.12% (active); in the experiment with HCT-116 colon, 11.9% (inactive). For the same compound, the growth with HCC-2998 colon was 23% (inactive); with KM12 colon it was 1.57% (active).
Consider `Nc1ncnc2c1ncn2C1OC(CO)C(O)C1O` (stereo not given), for which the growth in the experiment on T-47D breast is 109% (inactive) and 9.96% (active) and 90.6% (inactive); in the experiment on BT-549 breast it was 101% (inactive) and 47.6% (inactive) and 123% (inactive); with MDA-MB-435 melanoma, 110% (inactive) and 103% (inactive) and 112% (inactive); in the experiment on SW-620 colon it was 112% (inactive) and 85.1% (inactive) and 106% (inactive); with MCF7 breast (10 µM) it was 107% (inactive) and 10.7% (inactive) and 97% (inactive); in the experiment with HCT-116 colon, 108% (inactive) and 65% (inactive) and 90% (inactive). The growth in the experiment with HCC-2998 colon was 105% (inactive) and 31.2% (inactive) and 107% (inactive); in the experiment with KM12 colon it was 116% (inactive) and 112% (inactive) and 114% (inactive).
`NC(=S)N/N=C\c1nccc2c(C(F)(F)C(F)(F)C(F)(F)F)cccc12`: the growth in the experiment with T-47D breast was 4.05% (active); in the experiment with BT-549 breast, 41.4% (inactive); in the experiment on MDA-MB-435 melanoma, 23.4% (inactive); in the experiment with SW-620 colon it was 28.6% (inactive); in the experiment with MCF7 breast (10 µM) it was 11.5% (inactive); in the experiment on HCT-116 colon, 17.4% (inactive). Further, the growth is 13.3% (inactive) with HCC-2998 colon and 14.2% (inactive) in the experiment with KM12 colon.
Regarding `CC(C)c1ccc2nc3ccc(C(=O)NCCN4CCN(c5ccccc5)CC4)cn3c(=O)c2c1`, the growth in the experiment on T-47D breast is 28.5% (inactive); in the experiment on BT-549 breast it was 51.3% (inactive); in the experiment with MDA-MB-435 melanoma it was 58.7% (inactive); with SW-620 colon it was 87.4% (inactive); in the experiment on MCF7 breast (10 µM), 58.8% (inactive); in the experiment with HCT-116 colon it was 53.6% (inactive). The growth was 75.9% (inactive) in the experiment on HCC-2998 colon and 67.2% (inactive) with KM12 colon.
In the case of `COC(=O)Nc1nc2ccc(C(=O)c3ccccc3)cc2[nH]1`, the growth with T-47D breast was 36.8% (inactive) and 82.6% (inactive) and 77.2% (inactive); with BT-549 breast, 63.9% (inactive) and 63% (inactive) and 51.4% (inactive); with MDA-MB-435 melanoma, -59.5% (active) and -46.6% (active) and -73% (active); with SW-620 colon, 24.2% (inactive) and 25% (inactive) and 19.4% (inactive); in the experiment on MCF7 breast (10 µM), 21.4% (inactive) and 18.4% (inactive) and 8.91% (active); with HCT-116 colon it was 19.9% (inactive) and 9.73% (active) and 13.3% (inactive). The growth in the experiment with HCC-2998 colon is 57.3% (inactive) and 2.48% (active) and 23.8% (inactive); in the experiment with KM12 colon, 11.2% (inactive) and -7.2% (active) and 3.76% (active).

The values above are taken from PubChem BioAssay (NCI).
